In PubChem BioAssay (Tox21):
Records with an inconclusive call do not appear. The source made the active and inactive calls. Unless noted, calls follow the shape of the dose curve; as a rule, active = well fitted curve in the direction sought with a large enough effect in the repeat runs; inconclusive = weak or mixed curves; inactive = no such curve, though single readings can be large; an effect the other way counts as inactive or inconclusive.

What was measured:
[1] = qHTS assay to test for compound auto fluorescence at 535 nm (green) in HEK293 cells (AID 720680)
[2] = qHTS assay to test for compound auto fluorescence at 460 nm (blue) in HEK293 cell free culture (AID 720681)
Outline: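 Compounds were added to cell-free DMEM with 10% FBS and fluorescence read directly. The blue channel used 405 nm excitation and 460 nm emission, with triamterene as the reference fluorophore.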

[3] = qHTS assay to test for compound auto fluorescence at 535 nm (green) in HEK293 cell free culture (AID 720682)
Outline: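 Using fluorescein as calibrant, autofluorescence was quantified at 485/535 nm in cell-free DMEM containing 10% FBS after pintool addition of compound or vehicle.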

[4] = qHTS assay to test for compound auto fluorescence at 590 nm (red) in HEK293 cell free culture (AID 720683)
Outline: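 Cell-free wells of DMEM with 10% FBS received compound, and intrinsic fluorescence was read at excitation/emission 540/590 nm. Values expressed as equivalence to Rose Bengal sodium.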

[5] = qHTS assay to test for compound auto fluorescence at 590 nm (red) in HepG2 cell free culture (AID 720684)
Outline: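 Compound was pinned into wells holding MEM with 10% FBS and no cells, and red fluorescence was read at Ex/Em 540/590 nm. Signal is expressed as auto fluorescence equivalency relative to Rose Bengal sodium.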

[6] = qHTS assay to test for compound auto fluorescence at 460 nm (blue) in HepG2 cell free culture (AID 720685)
Outline: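 Compound (23 nL) or DMSO pinned into cell-free MEM with 10% FBS; blue fluorescence read at 405/460 nm excitation/emission, expressed as auto-fluorescence equivalency to triamterene.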

[7] = qHTS assay to test for compound auto fluorescence at 535 nm (green) in HepG2 cell free culture (AID 720686)
[8] = qHTS assay to test for compound auto fluorescence at 460 nm (blue) in HepG2 cells (AID 720687)
Outline: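 HepG2 cells in MEM with 10% FBS, attached overnight at 37 C, were exposed to compound or DMSO for 1 hr at 37 C, 5% CO2. Blue fluorescence was read at 405/460 nm, with triamterene as reference fluorophore.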

[9] = molecular target: Glucocorticoid receptor (Homo sapiens) (UniProt P04150); assay: qHTS assay to identify small molecule agonists of the glucocorticoid receptor (GR) signaling pathway (AID 720691; active = well fitted activation curve with a large enough effect in the signal ratio in the repeat runs, not every such curve was filed as active; the % refers to the signal ratio)
Sequence of Glucocorticoid receptor (Homo sapiens) (P04150 whole entry, looked up): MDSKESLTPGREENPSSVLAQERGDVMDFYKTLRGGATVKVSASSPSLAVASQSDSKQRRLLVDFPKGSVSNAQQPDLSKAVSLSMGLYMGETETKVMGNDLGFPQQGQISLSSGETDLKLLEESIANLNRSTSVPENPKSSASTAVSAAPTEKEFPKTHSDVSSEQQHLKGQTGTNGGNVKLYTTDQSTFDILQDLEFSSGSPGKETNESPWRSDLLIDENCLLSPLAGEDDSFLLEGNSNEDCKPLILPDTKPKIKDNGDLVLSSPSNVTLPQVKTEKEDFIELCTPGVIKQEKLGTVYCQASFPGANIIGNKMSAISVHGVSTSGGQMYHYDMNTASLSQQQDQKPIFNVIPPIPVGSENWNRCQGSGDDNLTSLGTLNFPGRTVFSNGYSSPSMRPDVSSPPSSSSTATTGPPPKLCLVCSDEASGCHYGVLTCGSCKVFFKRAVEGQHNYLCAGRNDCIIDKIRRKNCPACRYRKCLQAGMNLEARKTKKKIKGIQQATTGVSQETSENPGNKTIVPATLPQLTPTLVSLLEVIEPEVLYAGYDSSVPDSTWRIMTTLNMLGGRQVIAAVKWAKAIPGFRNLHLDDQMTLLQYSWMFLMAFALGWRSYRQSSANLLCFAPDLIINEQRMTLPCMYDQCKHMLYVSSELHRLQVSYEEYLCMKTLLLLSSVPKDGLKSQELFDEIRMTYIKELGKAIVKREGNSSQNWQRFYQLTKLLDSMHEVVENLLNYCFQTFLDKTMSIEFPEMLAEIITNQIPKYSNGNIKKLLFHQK
Outline: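 GR-bla HeLa cells carrying a GRE-driven beta-lactamase reporter, exposed to compounds for 18 h at 37 C. Reporter activation read as fluorescence after 2 h with LiveBLAzer B/G FRET substrate at room temperature.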

[10] = molecular target: Glucocorticoid receptor (Homo sapiens) (UniProt P04150); assay: qHTS assay to identify small molecule antagonists of the glucocorticoid receptor (GR) signaling pathway (AID 720692; active = well fitted inhibition curve with a large enough effect in the signal ratio in the repeat runs, not every such curve was filed as active; the % refers to the signal ratio)
Outline: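 GR-bla HeLa cells carrying a GRE-driven beta-lactamase reporter received compound after 4 h plating, then dexamethasone (5 nM final). After 18 h at 37C, the FRET substrate was loaded for 2 h at room temperature and fluorescence read.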

[11] = qHTS assay to identify small molecule antagonists of the glucocorticoid receptor (GR) signaling pathway - cell viability counter screen (AID 720693); also: nearly all actives have a fitted effect of over 55% in size
[12] = qHTS assay for identifying genotoxic compounds that show differential cytotoxicity against isogenic chicken DT40 cell lines with known DNA damage response pathways - Rev3 mutant cell line (AID 743014); also: nearly all actives have a fitted effect of over 55% in size
[13] = qHTS assay for identifying genotoxic compounds that show differential cytotoxicity against isogenic chicken DT40 cell lines with known DNA damage response pathways - Rad54/Ku70 mutant cell line (AID 743015); also: nearly all actives have a fitted effect of over 60% in size
[14] = qHTS assay to identify small molecule antagonists of the androgen receptor (AR) signaling pathway - cell viability counter screen (AID 743033; also: nearly all actives have a fitted effect of over 45% in size)
[15] = qHTS assay for identifying genotoxic compounds that show differential cytotoxicity against isogenic chicken DT40 cell lines with known DNA damage response pathways - wild type cell line (AID 743012); also: nearly all actives have a fitted effect of over 60% in size
Outline: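 Wild-type DT40 cells (300/well) exposed to compounds for 40 hours at 37 C/5% CO2. Viability read by CellTiter-Glo luminescence after 30 min at room temperature.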

[16] = qHTS assay to identify small molecule antagonists of the androgen receptor (AR) signaling pathway using the MDA cell line - cell viability counter screen (AID 743041; also: nearly all actives have a fitted effect of over 45% in size)
Outline: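 MDA-kb2 AR-luc cells (MMTV-luciferase, AR/GR responsive) treated with compounds plus R1881 agonist for 16 h at 37C. CellTiter-Fluor added at 15.5 h; fluorescence read after 30 min in the same wells.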

[17] = molecular target: Androgen receptor (Homo sapiens) (UniProt P10275); assay: qHTS assay to identify small molecule antagonists of the androgen receptor (AR) signaling pathway (AID 743035; active = well fitted inhibition curve with a large enough effect in the signal ratio in the repeat runs, not every such curve was filed as active; the % refers to the signal ratio)
Sequence of Androgen receptor (Homo sapiens) (P10275 whole entry, looked up): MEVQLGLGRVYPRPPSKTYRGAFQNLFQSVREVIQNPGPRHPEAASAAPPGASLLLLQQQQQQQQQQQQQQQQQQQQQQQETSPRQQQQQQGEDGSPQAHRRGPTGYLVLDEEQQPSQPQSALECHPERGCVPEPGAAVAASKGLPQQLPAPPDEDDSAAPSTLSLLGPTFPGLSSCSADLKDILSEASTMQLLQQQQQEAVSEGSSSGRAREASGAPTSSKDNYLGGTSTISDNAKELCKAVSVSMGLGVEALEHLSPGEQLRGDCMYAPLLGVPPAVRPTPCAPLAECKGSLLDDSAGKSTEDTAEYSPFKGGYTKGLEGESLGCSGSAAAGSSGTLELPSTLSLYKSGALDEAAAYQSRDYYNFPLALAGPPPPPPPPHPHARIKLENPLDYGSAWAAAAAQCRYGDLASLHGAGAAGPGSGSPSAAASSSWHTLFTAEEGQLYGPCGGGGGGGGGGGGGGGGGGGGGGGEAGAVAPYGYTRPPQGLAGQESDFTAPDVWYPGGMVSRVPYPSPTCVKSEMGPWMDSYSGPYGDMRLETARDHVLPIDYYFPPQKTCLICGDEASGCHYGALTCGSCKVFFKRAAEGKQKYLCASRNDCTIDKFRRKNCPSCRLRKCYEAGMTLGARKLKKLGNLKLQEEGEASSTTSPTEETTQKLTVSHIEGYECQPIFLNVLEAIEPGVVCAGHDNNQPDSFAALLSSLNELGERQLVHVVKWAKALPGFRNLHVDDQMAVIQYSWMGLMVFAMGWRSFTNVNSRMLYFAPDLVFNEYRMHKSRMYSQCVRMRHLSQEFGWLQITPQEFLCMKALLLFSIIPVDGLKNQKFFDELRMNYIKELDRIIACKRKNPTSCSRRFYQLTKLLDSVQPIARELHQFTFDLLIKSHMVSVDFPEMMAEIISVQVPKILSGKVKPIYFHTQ
Outline: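 HEK293 cells stably carrying UAS-beta-lactamase reporter, 2,000/well, given compounds plus R1881 agonist and incubated 16 h at 37C. LiveBLAzer B/G FRET substrate then added for 2 h at room temperature before fluorescence reading.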

[18] = molecular target: Androgen receptor (Homo sapiens) (UniProt P10275); assay: qHTS assay to identify small molecule agonists of the androgen receptor (AR) signaling pathway (AID 743036; active = well fitted activation curve with a large enough effect in the signal ratio in the repeat runs, with a control signal flat, not every such curve was filed as active; the % refers to the signal ratio)
Outline: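 In this Tox21 qHTS, 2,000 HEK293 AR-bla cells per well were incubated with compounds for 16 h at 37C and 5% CO2. Fluorescence intensity was recorded 2 h after adding LiveBLAzer B/G FRET substrate at room temperature.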

[19] = molecular target: Androgen receptor (Homo sapiens) (UniProt P10275); assay: qHTS assay to identify small molecule agonists of the androgen receptor (AR) signaling pathway using the MDA cell line (AID 743040; also: nearly all actives have a fitted effect of over 20% in size)
Outline: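 MDA-kb2 breast carcinoma cells carrying MMTV-luciferase (responsive to AR and GR), plated 5 h then treated 16 h with compounds at 37C, 0% CO2. Read-out was ONE-Glo luminescence after 30 min at room temperature.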

[20] = molecular target: Androgen receptor (Homo sapiens) (UniProt P10275); assay: qHTS assay to identify small molecule antagonists of the androgen receptor (AR) signaling pathway using the MDA cell line (AID 743042; also: nearly all actives have a fitted effect of over 55% in size)
Outline: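 MDA-kb2 breast carcinoma cells carrying MMTV-luciferase (AR/GR responsive) were co-treated with compounds and the agonist R1881 for 16 h at 37C. Inhibition read as ONE-Glo luminescence; CellTiter-Fluor fluorescence measured in parallel for cytotoxicity.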

Measured: Potency

COC(=O)CCCCCCCC(=O)OC
not listed: [15] | [16] | [17] | [18] | [19] | [20]
inactive: all other assays above

CC(=C(CCOC(=O)C(C)C)SSC(CCOC(=O)C(C)C)=C(C)N(C=O)Cc1cnc(C)nc1N)N(C=O)Cc1cnc(C)nc1N
not listed: [12] | [17] | [18] | [19] | [20]
inactive: all other assays above

CC(=O)N[C@@H](CCC(=O)O)C(=O)O
not listed: [12] | [16] | [17] | [18] | [19] | [20]
inactive: all other assays above

C=C(C)C(=O)OCCNC(C)(C)C
not listed: [12] | [16] | [17] | [18] | [19] | [20]
inactive: all other assays above

O=C(CCNNC(=O)c1ccncc1)NCc1ccccc1
not listed: [17] | [18] | [19] | [20]
inactive: all other assays above

OCCCCC(O)CO (configuration not stated)
not listed: [13] | [17] | [18] | [19] | [20]
inactive: all other assays above

COc1ccc2c(c1OC)C(=O)O[C@@H]2[C@H]1c2c(cc3c(c2OC)OCO3)CCN1C
not listed: [12] | [17] | [18] | [19] | [20]
inactive: all other assays above

C=COCCOCCOCCOC=C
not listed: [13]
inactive: all other assays above
